# Key:
# Assay in all cases: PBM binding z-score (relative to random genomic background probes); higher = stronger binding; sequences stand for … in GC…GCGATTGACAGCGTAGAATGAAGG
# [1] = system: FXR:RXRa (NR concentration 270 nM, RXRa partner concentration 90 nM)
# Method in brief: (§1)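 Ligand-free nuclear receptor dimers were bound for 1 h to custom Agilent 4×180K protein-binding microarrays. Detection used antibodies against each partner (one per run). Binding z-scores rest on regression-normalized fluorescence, with random background probes as the reference.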
# [2] = system: LXRa:RXRa (NR concentration 270 nM, RXRa partner concentration 90 nM)
# Method in brief: as §1
# [3] = system: LXRa homodimer (NR concentration 270 nM)
# Method in brief: as §1
# [4] = system: LXRb:RXRa (NR concentration 270 nM, RXRa partner concentration 90 nM)
# Method in brief: as §1
# [5] = system: LXRb homodimer (NR concentration 270 nM)
# Method in brief: as §1
# [6] = system: PPARa:RXRa (NR concentration 270 nM, RXRa partner concentration 90 nM)
# Method in brief: as §1
# [7] = system: PPARg:RXRa (NR concentration 180 nM, RXRa partner concentration 90 nM)
# Method in brief: as §1
# [8] = system: PPARg:RXRa 270nM:90nM, anti-RXR (NR concentration 270 nM, RXRa partner concentration 90 nM)
# Method in brief: as §1
# [9] = system: PPARg:RXRa 30nM:10nM, anti-RXR (NR concentration 30 nM, RXRa partner concentration 10 nM)
# Method in brief: as §1
# [10] = system: PPARg:RXRa 90nM:30nM, anti-RXR (NR concentration 90 nM, RXRa partner concentration 30 nM)
# Method in brief: as §1
# [11] = system: PPARg:RXRa DBDmut IVT, anti-RXR (DBD mutation: RXRa K156A/R161A, NR concentration 270 nM, RXRa partner concentration 90 nM)
# Method in brief: as §1
# [12] = system: PPARg:RXRa IVT, anti-PPARg (NR concentration 270 nM, RXRa partner concentration 90 nM)
# Method in brief: as §1
# [13] = system: PPARg DBDmut:RXRa IVT, anti-PPARg (DBD mutation: PPARg1 K132A/R137A, NR concentration 270 nM, RXRa partner concentration 90 nM)
# Method in brief: as §1
# [14] = system: PPARg DBDmut IVT, anti-PPARg (DBD mutation: PPARg1 K132A/R137A, NR concentration 270 nM)
# Method in brief: as §1
# [15] = system: PPARg homodimer (NR concentration 180 nM)
# Method in brief: as §1
# [16] = system: PXR:RXRa (NR concentration 270 nM, RXRa partner concentration 90 nM)
# Method in brief: as §1
# [17] = system: PXR homodimer (NR concentration 270 nM)
# Method in brief: as §1
# [18] = system: RARa:RXR (NR concentration 270 nM, RXRa partner concentration 90 nM)
# Method in brief: as §1
# [19] = system: RARa homodimer (NR concentration 270 nM)
# Method in brief: as §1
# [20] = system: RARb:RXRa (NR concentration 270 nM, RXRa partner concentration 90 nM)
# Method in brief: as §1
Sequence,PBM binding z-score [1],PBM binding z-score [2],PBM binding z-score [3],PBM binding z-score [4],PBM binding z-score [5],PBM binding z-score [6],PBM binding z-score [7],PBM binding z-score [8],PBM binding z-score [9],PBM binding z-score [10],PBM binding z-score [11],PBM binding z-score [12],PBM binding z-score [13],PBM binding z-score [14],PBM binding z-score [15],PBM binding z-score [16],PBM binding z-score [17],PBM binding z-score [18],PBM binding z-score [19],PBM binding z-score [20]
CGAAATAGGTCATTGACAGGACAGTGAATAGTAA,6.1,5.06,1.3,3.58,0.828,5.64,6.83,6.73,4.21,6.12,7.51,7.87,3.54,2.18,3.02,3.03,0.444,4.06,1.24,4.3
TCTAGTTGGTCACGGACGTCACACACGACGGGTA,0.24,0.203,-0.153,0.406,0.211,0.764,1.24,1.59,2.77,1.95,2.14,1.94,1.1,1.25,0.55,0.245,0.184,0.485,0.469,1.57
GATACAGGGTCAGCTAGAGGCTAGAGTATGGAAA,4.9,2.5,-0.262,2.16,-0.533,4.51,3.64,3.06,0.467,1.89,0.581,2.17,-0.0888,-0.495,2.09,2.29,-0.0961,3.58,1.14,3.88
AGAATGAGGTTATACGTAGATCTGGGAAGAAAGT,2.02,1.53,-0.23,1.2,-0.294,3.14,1.88,2,0.653,1.38,3.58,2.08,0.645,0.965,0.546,0.994,0.44,1.5,-0.128,1.23
CAAACTAGCTCACAGAGGTCAAAGTCCGTGCGTA,4.84,5.04,5.7,4.99,1.59,4.82,2.1,3.38,1.05,2.74,0.877,2.03,0.153,0.182,4.66,5.9,3.09,6.47,2.88,3.87
ACAGACAGGTGAGTGAAGGAAACTCAGCTGGACG,-0.54,-0.517,-0.15,-0.792,-0.646,-1.08,0.519,-0.724,-0.177,-0.368,0.214,0.274,-0.163,-1.04,-0.703,-0.793,-0.677,-0.777,-0.124,-0.0129
TCTCGGAGGACACGAAGGTCAGAGCTTTCCAGAG,1.16,1.13,-0.0274,0.923,-1.06,1.98,0.444,1.45,2.1,1.96,1.65,0.886,-0.279,-1.37,0.322,1.97,0.404,2.05,-0.212,3.38
